# Test results as given in PubChem BioAssay.
# Active and inactive are the calls of the source.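 Rule for the calls, unless noted: active = inhibition above 20% together with a positive visual image hit; inconclusive = visual image hit but inhibition not above 20%; inactive = no visual image hit.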
# Assays:
# [1] = inhibitors of TNFa-induced NFkB p65 translocation, primary screen, imaging, HUVEC, MLSMR starter and 10KST1 sets (AID 438); settings: HUVEC TNFa-induced p65 nuclear translocation; cell count: measured here: nuclei count (cytotoxicity indicator), at 2.08 µM; inhibition: at 2 µM, stronger effect = higher value, 0% TNFa-plus-vehicle, 100% no-TNFa wells;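 note: compound added about 3h40 before a 20 min TNFalpha stimulation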;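 for inhibition: signal is the nuclear over cytoplasmic p65 intensity ratio per well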
# [2] = reduction of polyQ htt aggregates in cells – imaging, exon1htt(103Q)mCFP cells, high-content imaging, primary screen (AID 483;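 active = visual image review flags a hit and inhibition of aggregation exceeds 20%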;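 note: compound exposure lasted 3 days before fixation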;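 for nuclei count: percent of the per-plate median nuclei count of sample wells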); settings: exon1htt(103Q)mCFP cell line, aggregate imaging, at 2 µM; inhibition of aggregation: stronger effect = higher value; nuclei count: measured here: cell count, toxicity
# [3] = endothelial E-selectin expression blockers – imaging, HUVEC, immunofluorescence, MLSMR starter and 10KST1 sets, primary screen (AID 487;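 active = visually confirmed hit in the image check and inhibition above 20%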;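 for inhibition: signal is fraction of cell area covered by stained E-selectin grains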;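 for nuclei count: 100% = median nuclei count of all wells on the same plate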); settings: HUVEC TNFalpha-induced E-selectin immunofluorescence imaging, at 2 µM; inhibition: stronger effect = higher value; nuclei count: measured here: cell number, toxicity
# [4] = biological target: Voltage-gated potassium channel subunit beta-2 (Rattus norvegicus) (UniProt P62483); experiment: inhibitors of rat Kvbeta2 reductase activity – biochemical, NADPH fluorescence, primary screen (AID 622;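 active = fluorescence slope higher than the sample average by over 3 SD, cut at about -0.22 in these data, passing the limit was not always enough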;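 note: slope of raw intensity against log time taken from 70 to 1610 s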); settings: recombinant KvBeta, 4-cyanobenzaldehyde reduction, at 10 µM, stronger effect = higher value
# Chain of Voltage-gated potassium channel subunit beta-2 (Rattus norvegicus) (P62483 whole entry, looked up): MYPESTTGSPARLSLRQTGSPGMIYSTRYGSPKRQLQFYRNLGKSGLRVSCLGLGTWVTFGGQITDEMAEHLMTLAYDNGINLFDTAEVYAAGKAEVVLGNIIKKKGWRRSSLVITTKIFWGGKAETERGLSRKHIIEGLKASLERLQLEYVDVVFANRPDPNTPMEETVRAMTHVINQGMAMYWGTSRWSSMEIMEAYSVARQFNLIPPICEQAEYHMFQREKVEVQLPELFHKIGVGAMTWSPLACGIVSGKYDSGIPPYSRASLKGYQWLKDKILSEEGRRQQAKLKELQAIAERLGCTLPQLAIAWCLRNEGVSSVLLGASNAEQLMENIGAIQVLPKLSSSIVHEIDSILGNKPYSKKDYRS
# [5] = biological target: Voltage-gated potassium channel subunit beta-2 (Rattus norvegicus) (UniProt P62483); experiment: enhancers of rat Kvbeta2 NADPH turnover – biochemical, NADPH fluorescence, primary screen (AID 623;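 active = NADPH fluorescence slope more negative than the mean of all samples by about 3 SD, 99.7% confidence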;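 note: fluorescence intensity change per second fitted from 20 to 320 s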); settings: Recombinant KvBeta, NADPH fluorescence decrease slope, 10 min; at 10 µM; stronger effect = lower value
# [6] = biological target: Alpha-2C adrenergic receptor (Homo sapiens) (UniProt P18825); experiment: compounds altering alpha2C-coupled GIRK flux – cell-based, HEK293 alpha2C/GIRK1/2, thallium flux, primary screen (AID 624;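 active = fluorescence slope after compound addition differing from the mean of all screened samples at 99.7% confidence, in either direction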;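 note: slope of fluorescence ratio to pre-addition baseline per second over 15 to 24 s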); settings: thallium flux BTC fluorescence, at 10 µM, actives lie on both sides
# Chain of Alpha-2C adrenergic receptor (Homo sapiens) (P18825 whole entry, looked up): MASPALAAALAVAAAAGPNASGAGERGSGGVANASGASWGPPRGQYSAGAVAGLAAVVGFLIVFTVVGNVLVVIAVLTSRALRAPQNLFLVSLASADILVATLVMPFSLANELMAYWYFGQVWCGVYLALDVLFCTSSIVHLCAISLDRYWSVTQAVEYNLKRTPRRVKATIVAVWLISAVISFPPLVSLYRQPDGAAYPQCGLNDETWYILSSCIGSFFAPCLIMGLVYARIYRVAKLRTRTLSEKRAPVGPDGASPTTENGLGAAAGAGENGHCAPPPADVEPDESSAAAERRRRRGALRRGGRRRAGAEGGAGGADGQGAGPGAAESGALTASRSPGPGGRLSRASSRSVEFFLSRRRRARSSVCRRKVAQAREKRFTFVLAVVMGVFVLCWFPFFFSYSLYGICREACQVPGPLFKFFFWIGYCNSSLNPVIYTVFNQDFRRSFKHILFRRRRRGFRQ
# [7] = blockers of RIG-like receptor reporter activation – cell-based, Sendai virus stimulus, luciferase, 10K MLSCN set, TLR/RLR signaling modifier project, primary screen (AID 602276;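 active = inhibition at or above 50% at 10 µM; inactive = inhibition below 50%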;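 note: firefly luciferase from ISG56 promoter only with Renilla not read in this screen; 0% = Sendai virus plus DMSO and 100% = medium plus DMSO without virus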); settings: HEK293 RL24 IRF3 luciferase reporter, at 10 µM, stronger effect = higher value
# [8] = TLR3 IRF3 reporter activation blockers – cell-based, poly I:C stimulus, luciferase, 10K MLSCN set, primary screen (AID 602277;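 active = inhibition of the reporter signal at or above 50%; inactive = inhibition below 50%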); settings: HEK293-TLR3 RL24 IRF3 luciferase reporter, at 10 µM, stronger effect = higher value
Compound,cell count [1],inhibition [1],inhibition of aggregation [2],nuclei count [2],inhibition [3],nuclei count [3],fluorescence slope [4],NADPH fluorescence slope [5],slope [6],inhibition [7],inhibition [8]
COCCN(CCOC)c1ncnc2c1cnn2-c1ccccc1,636,-8.5% (inactive),-21.1% (inactive),113%,-14.8% (inactive),107%,-0.531 (inactive),-2.1e-05 (inactive),0.00603 (inactive),-24.8% (inactive),-50.6% (inactive)
CC1CCN(C(=O)CCNS(=O)(=O)c2ccccc2)CC1,709,0.4% (inactive),-20.3% (inactive),101%,-149% (inactive),142%,-0.605 (inactive),-2.3e-07 (inactive),0.00564 (inactive),-23.4% (inactive),-31.3% (inactive)
CC12CN3CC(C)(CN(C1)C3c1ccc(Cl)cc1Cl)C2=O (stereo not given),849,-4.6% (inactive),-26.4% (inactive),123%,-21.6% (inactive),121%,-0.557 (inactive),-1.9e-05 (inactive),0.00699 (inactive),1.89% (inactive),28.2% (inactive)
Cn1c(=O)c2c([nH]c(=O)n2C)n(C)c1=O,364,1.7% (inactive),2.6% (inactive),104%,16.9% (inactive),101%,-0.435 (inactive),-0.000114 (inactive),0.00554 (inactive),18% (inactive),20.1% (inactive)
Cc1nnc(SCC(=O)Nc2ccc(Br)cn2)[nH]c1=O,359,-8.5% (inactive),18.1% (inactive),117%,-43.2% (inactive),114%,-0.426 (inactive),-1.1e-05 (inactive),0.00432 (inactive),15.8% (inactive),5.27% (inactive)
CCn1cc(C(=O)NCC2CCCO2)c(=O)c2cc(S(=O)(=O)N(C)C3CCCCC3)ccc21 (stereo not given),528,3.7% (inactive),-8.9% (inactive),99.3%,-60.9% (inactive),97.9%,-0.629 (inactive),-3.4e-05 (inactive),0.00653 (inactive),16.7% (inactive),33.2% (inactive)
CCOC(=O)C(NC(=O)c1ccccc1)(Nc1cc(C)on1)C(F)(F)F (stereo not given),379,2.6% (inactive),-4.6% (inactive),101%,0.6% (inactive),88.4%,-0.494 (inactive),-1.9e-05 (inactive),0.00554 (inactive),14.5% (inactive),24.7% (inactive)
COc1ccc(N2CCN(CCCNC(=O)C3(S(=O)(=O)c4ccc(Cl)cc4)CC3)CC2)cc1,447,-6.2% (inactive),8.8% (inactive),101%,-86% (inactive),115%,-0.565 (inactive),1.2e-05 (inactive),0.00533 (inactive),-9.9% (inactive),-1.93% (inactive)
O=c1[nH]c(SCc2ccccc2Cl)nc2c1CCCC2,447,-14.3% (inactive),36.1% (inactive),77.2%,-49.4% (inactive),111%,-0.295 (inactive),-2.4e-06 (inactive),0.00421 (inactive),10.6% (inactive),4.88% (inactive)
Cc1ccccc1N(C)S(=O)(=O)c1ccc2[nH]cc(C(=O)NCC3CCCO3)c(=O)c2c1 (stereo not given),523,-20.4% (inactive),17.8% (inactive),55%,-52.3% (inactive),104%,-0.404 (inactive),-4.2e-05 (inactive),0.00343 (inactive),-1.58% (inactive),14.4% (inactive)
